23 molecules from PubChem BioAssay can be followed below.

Values without a mark were called inactive. Activity calls are given as the source filed them.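 Rule for the calls: active = inhibition above the hit cutoff set in the earlier primary screen (cut at about 27% in these data); inactive = the rest.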

As usually defined, the inhibition is the change of the read-out against control, counted positive when it falls.

For this test, the target named is Protein phosphatase methylesterase 1 (Homo sapiens) (UniProt Q9Y570). Description: human PME-1 methylesterase inhibition confirmation – biochemical, fluorescence polarization, FP-Rh probe, triplicate (AID 2171).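 Note: 0% = enzyme with DMSO and 100% = wells lacking PME-1.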 The following applies: recombinant PME-1, FP-Rh probe fluorescence polarization; at 5.9 µM; hits give high values. A general note: Polarisation of emitted light reports the rotation of a fluorescent probe.
Protein phosphatase methylesterase 1 (Homo sapiens), sequence (Q9Y570 whole entry, looked up): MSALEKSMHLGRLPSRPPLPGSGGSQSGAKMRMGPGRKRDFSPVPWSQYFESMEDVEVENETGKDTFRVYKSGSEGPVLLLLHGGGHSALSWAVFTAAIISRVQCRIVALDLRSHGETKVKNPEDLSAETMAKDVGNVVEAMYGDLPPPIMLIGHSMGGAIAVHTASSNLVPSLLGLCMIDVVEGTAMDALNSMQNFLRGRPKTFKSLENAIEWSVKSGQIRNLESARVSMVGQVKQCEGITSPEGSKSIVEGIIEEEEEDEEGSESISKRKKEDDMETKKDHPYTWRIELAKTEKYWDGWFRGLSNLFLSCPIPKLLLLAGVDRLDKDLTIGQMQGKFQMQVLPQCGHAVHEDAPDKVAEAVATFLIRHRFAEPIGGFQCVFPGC
As to `O=c1c2ccccc2nc(/C=C/c2c[nH]c3ccccc23)n1CCO`, the inhibition is 58.5% (active). The same measure for `COc1ccc(-c2nc(-c3ccccc3)c(-c3cc([N+](=O)[O-])ccc3C)[nH]2)cc1O`: -4.82%; for `N#CCN(CC#N)C(=O)C1c2ccccc2Oc2ccccc21`: 0.3%; for `COc1ccccc1NC(=O)c1sc2nc(-c3ccco3)ccc2c1N`: 71.6% (active).

On to `CC(Sc1nnc(NC2CCCCC2)s1)C(=O)Nc1ccc2c(c1)C(=O)c1ccccc1C2=O` (stereo not drawn), for which the inhibition was -4.4%.

For the molecule `Oc1c(Br)cc(Br)cc1CNc1cnc2ccccc2c1`, the inhibition was 34.8% (active). As to `CCN(CC)C(=O)c1csc(Nc2cccc3ccccc23)n1`, the inhibition was 23.8%. On to `c1cc2c3c(cccc3c1)NC1(CCC3(CC1)Nc1cccc4cccc(c14)N3)N2`, for which the inhibition was 0.95%. For the molecule `C=CCCC(=O)Nc1nc(C)c(-c2csc(Nc3ccc(Cl)cc3)n2)s1`, the inhibition was 48.2% (active).

As to `COC(=O)N1C(=O)[C@](c2ccc(OC)cc2)(C(C)C)N1C(=O)OC`, the inhibition was 48.2% (active). Turning to `COC(=O)c1ccccc1C(=O)c1ccc2c(c1)NC(=O)CO2`, the inhibition is 7.04%. For the molecule `O=C(Nc1ccc(N2CCOCC2)cc1)Nc1ccc(Cl)c(Cl)c1`, the inhibition is 21.4%. For the molecule `COc1ccc(NS(=O)(=O)c2ccc3oc(Nc4ccc5c(c4)OCCO5)nc3c2)cc1`, the inhibition is 12.1%. `Cc1ccc(-c2ccccc2NC(=O)CS(=O)CC(=O)Nc2ccc(C)c(Cl)c2)o1` (stereo not drawn): the inhibition is 0.73%. The same measure for `Cc1cc(C)c2[nH]c(O)c(N=NC3=NC(=O)CS3)c2c1`: 32% (active); for `Oc1[nH]c2ccccc2c1N=Nc1ncnc2c1oc1ccccc12`: 35% (active). For `O=[N+]([O-])c1ccc(C2Nc3cccc4cccc(c34)N2)cc1`, the inhibition is 35.9% (active).

Take `Nc1[nH]n(-c2ccccc2)c(=O)c1N=Nc1ccc2c(c1)OCO2`: the inhibition is 39.8% (active).

In the case of `COc1ccc(S(=O)(=O)N2CCCCCC2)cc1NC(=O)Cc1cc(OC)c(OC)c(OC)c1`, the inhibition is 64% (active). The same measure for `Oc1ccc(Nc2nc3ccccc3nc2Nc2ccc(O)cc2)cc1`: -0.74%; for `Oc1ccc(N=Cc2ccc(-c3cccs3)s2)cc1`: 23.3%; for `Nc1c(C(=O)Nc2ccc(Br)cc2)sc2nc(-c3ccco3)ccc12`: 34.4% (active).

With `Cn1c(=O)cc2c3c(c(N4CCCCC4)ccc31)C(=O)c1ccccc1-2`, the inhibition is 24.1%.
